Measured values taken from ChEMBL document CHEMBL3988442, “University of Dundee, Small-Polar-MMV Screening Library” (2021).

Tests used:
[1] = target: T1, Aspartate--tRNA(Asp/Asn) ligase (Mycobacterium tuberculosis (strain ATCC 25618 / H37Rv)) (UniProt P9WFW3); test: Assay for Asp RNA synthetase-1 from Mycobacterium tuberculosis; type: functional; parameters: scale not given: direction of the effect not stated beside the values; settings: 30 µM; further: in the data most compounds retested in dose-response had high values
T1 sequence (whole entry): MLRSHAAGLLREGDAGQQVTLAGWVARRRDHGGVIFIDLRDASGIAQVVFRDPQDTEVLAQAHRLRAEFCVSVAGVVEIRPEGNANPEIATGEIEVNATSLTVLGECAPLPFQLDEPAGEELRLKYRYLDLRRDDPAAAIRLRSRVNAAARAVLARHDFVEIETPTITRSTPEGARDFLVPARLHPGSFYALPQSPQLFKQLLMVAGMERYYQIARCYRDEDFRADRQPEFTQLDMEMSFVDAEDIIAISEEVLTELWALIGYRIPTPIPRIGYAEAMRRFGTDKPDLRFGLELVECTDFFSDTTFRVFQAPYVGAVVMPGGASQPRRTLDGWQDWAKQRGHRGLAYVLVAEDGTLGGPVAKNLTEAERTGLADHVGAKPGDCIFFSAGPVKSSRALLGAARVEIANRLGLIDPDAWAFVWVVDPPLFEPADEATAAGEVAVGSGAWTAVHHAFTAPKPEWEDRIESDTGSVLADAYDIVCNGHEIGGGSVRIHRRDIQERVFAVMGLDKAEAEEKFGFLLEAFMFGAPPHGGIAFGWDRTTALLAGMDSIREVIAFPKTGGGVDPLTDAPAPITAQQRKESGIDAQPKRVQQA

[2] = target: Shiga toxin 2 (Escherichia coli O157:H7) (UniProt P09385+P09386); test: E. coli 0.157:H7 Shiga Toxin SOP - stx2 screening assay; type: functional; parameters: scale not given: direction of the effect not stated beside the values; settings: 30 µM

Structure (SMILES) | Percent Effect [1] [%] | Percent Effect [2] [%]
CC(C)c1n[nH]c(C2CN(C(=O)C3=COCC3)CCO2)n1 (stereo unspecified) | -3.88 | 17.2
FC(F)(F)c1cc(N2CCc3ncnc(NC4CC4)c3CC2)ncn1 | 5.62 | -15.2
Cc1nn(CC(C)C)c(N(C)C)c1CNCc1cccc2c1OCO2 | 1.9 | 20.6
Cc1nn(C)c(C)c1CNC1CCOc2ccccc21 (stereo unspecified) | -0.466 | 8.07
CCC1CN(c2nnc(C)c(C)c2C#N)CCO1 (stereo unspecified) | 0.1 | 11.9
COCCOc1ccccc1C(=O)N1CCCCC1c1nccs1 (stereo unspecified) | 4.67 | -6.36
O=C(NCCC1=CCCCC1)NCc1nnc2n1CCC2 | 2.5 | 24.3
Cc1nc(CN2CCCC(NCCOCC(F)(F)F)C2)no1 (stereo unspecified) | -8.65 | -8.56
CCc1ncncc1C(=O)NCCN1CCC(C)CC1 | -3.79 | 5.13
Cc1nc(COC[C@@H]2CC[C@H]3[C@H](CCN3S(C)(=O)=O)O2)cs1 | 6.16 | 1.49
CS(=O)(=O)NCCCN1CCCC1Cc1ccccc1 (stereo unspecified) | -3.08 | -0.572
O=C(O)c1nnn(-c2ccc(F)c(F)c2)c1-c1ccncc1 | 2.4 | -13
Cc1cnc(CN(C)C2CCN(CCn3cc(C#N)cn3)C2)o1 (stereo unspecified) | 5.46 | 17.1
Cc1cc(CN(C)C(=O)c2cccc(N3CCCC3=O)c2)no1 | 4.48 | -12.4
CCn1cnnc1CNC(=O)N1CCN(Cc2ccccc2)CC1 | -0.692 | 8.37
CCc1nnc2n1CCN(C(=O)Cc1csc(-c3ccco3)n1)C2 | -2.26 | -3.06
Cc1cccc(-c2nc(CN3CCc4c(ncn4C)C3)no2)c1 | 1.91 | 4.04
CCS(=O)(=O)N1CCC2(CCC2NC(=O)c2ccn(C)c2)CC1 (stereo unspecified) | 1.6 | 9
CSCc1cccc(S(=O)(=O)NCCCn2ccnc2)c1 | 11 | -15.1
CC(=O)N(Cc1ncc(C(C)C)o1)C1CCN(Cc2ncc[nH]2)C1 (stereo unspecified) | 5.3 | 10.9
Cc1ccc(CN2CC[C@H]3OCC[C@@H](c4nc(C)no4)[C@H]3C2)cc1 | -5.18 | 8.54
COc1ccc(C[C@H]2CN(C(=O)c3ccncc3)CC[C@@H]2OC)cc1 | 1.64 | -22.2
COc1ncccc1C(=O)N1CCCC(c2cc(C)[nH]n2)C1 (stereo unspecified) | -4.25 | 5.54
CN1CCN(c2cc(CNC(=O)c3ccc(=O)[nH]n3)ccn2)CC1 | -0.544 | -57.8
Cc1nc(C)n(CC2CCCN2CC(=O)NCc2ccco2)n1 (stereo unspecified) | 4.57 | -5.68
O=C1NCCCCC1Sc1nnc(C2CC2)n1C1CC1 (stereo unspecified) | -6.09 | 3.62

Structure (SMILES) | Percent Effect [1] [%] | Percent Effect [2] [%]
O=C(NCCn1ccnc1)N1CCCC1c1ccsc1 (stereo unspecified) | -7.57 | -9.24
CCc1noc(CN2CCCN(C(N)=O)CC2)n1 | -1.28 | 5.08
O=C(NCc1nn(-c2ccccc2)c2c1CCC2)NC1CC1 | 1.63 | 9.96
CCN(Cc1ccc2c(c1)OCO2)C(=O)NC(C)Cn1cccn1 (stereo unspecified) | -0.819 | -12.4
Cc1nc(C2CCCN(C(=O)COCc3ccccc3Cl)C2)no1 (stereo unspecified) | 1.96 | 5.07
CC(=O)Nc1nc(C2CCN(C(=O)c3cccnc3)CC2)cs1 | -8.57 | -3.89
Cn1c(Nc2cn[nH]c2)c(C#N)c(=O)n(C)c1=O | -0.24 | -19.1
c1csc(-c2nc(CN3CCCC3Cn3cncn3)co2)c1 (stereo unspecified) | 3.68 | -0.336
CCn1c(Nc2ccccc2OC)nc2c(C)nn(C)c2c1=O | -3.4 | -16.8
Cc1nn(C)c2cn(C(C)C(=O)NCc3cccnc3)nc12 (stereo unspecified) | -1.71 | -24.9
O=C(c1ccc(C2CCCO2)s1)N1Cc2ccccc2C1 (stereo unspecified) | 0.948 | -61.8
Cn1cnnc1C1CCCN(C(=O)NCCNc2ccccn2)C1 (stereo unspecified) | -6.46 | 19
CNC(=O)CN1CCCC12CCN(C(=O)c1ccsc1)CC2 | 0.137 | -0.413
O=C(CN1CCOC(Cn2cccn2)C1)Nc1nccs1 (stereo unspecified) | -4.87 | -17.3
COc1ccc(C(O)CNc2c(C#N)c(=O)n(C)c(=O)n2C)cc1 (stereo unspecified) | -3.91 | -4.88
O=C(CCc1ccsc1)NCC1CCN(c2ccccc2)C1 (stereo unspecified) | 0.529 | -12.3
Cc1nc(-c2ccsc2)ccc1C(=O)NCCC(=O)N1CCCC1 | 0.0333 | -18.4
O=C(CN1CCCCC1Cn1cncn1)NCc1ccccn1 (stereo unspecified) | 4.05 | 4.47
Cc1cccc(C(=O)N(C)Cc2cc(Br)cs2)n1 | -0.0599 | -8.77
CCn1cc2c(n1)CN(CC1CC1)CC2COCC1CC1 (stereo unspecified) | -2.72 | -2.1
CC(C)CC(=O)N1CCCn2cnc(CN3CCCC3=O)c2C1 | -3.68 | -15.8
CSCC(=O)N1C[C@H]2CC[C@@H]1CN(Cc1ccccc1)C2 | 4.28 | -4.7
O=C(CCNC(=O)C1CCCC1)NCc1cccnc1-n1cncn1 | 0.59 | 23.7
CCc1n[nH]c(C2CN(C(=O)c3ncoc3C(C)C)CCO2)n1 (stereo unspecified) | 2.8 | -12.1
CC(O)CN1CCN(C(=O)CN(C)c2ccc(Cl)cn2)CC1 (stereo unspecified) | 0.546 | -10.6
O=C(Nc1cccnc1)[C@H]1C[C@@H]2CCN(c3nncs3)C[C@H]2O1 | -3.84 | -14

Structure (SMILES) | Percent Effect [1] [%] | Percent Effect [2] [%]
NC(=O)COc1cccc(C(=O)N2CCCC(n3cccn3)C2)c1 (stereo unspecified) | -6 | -18.8
Cc1ccc(NC2CCN(C(=O)CCNS(C)(=O)=O)CC2)nn1 | -2.45 | -0.275
CN(C)CCN(Cc1ccc(Cl)cc1)C(=O)c1cc[nH]n1 | -3.79 | 9.32
COCc1noc(C2(c3ccc(F)cc3)CCOCC2)n1 | -2.06 | -10.8
CCN1CCOC(CNCc2ccccc2OCc2ccccn2)C1 (stereo unspecified) | 3.85 | 23.9
O=C1CC(c2ccco2)c2sc(C(=O)O)c(-c3ccccc3)c2N1 (stereo unspecified) | 7.4 | 19
COc1ccc(-c2nc(CN3CCCC3Cn3cccn3)no2)cc1 (stereo unspecified) | -3.19 | -24.1
CCOCC1CC2(CCN(Cc3ccccn3)CC2)CO1 (stereo unspecified) | 0.869 | -0.96
CN1CCCn2c(nc(CNC(=O)c3ccsc3)cc2=O)C1 | 4.62 | -9.45
O=c1nc(CNc2ccccc2)[nH]n1Cc1ccccc1 | 3.89 | 2.45
Cc1cccc(CN2C[C@@H]3COC[C@]3(CNC(=O)N3CCCC3)C2)n1 | 2.42 | 11.4
CC(=O)c1cccc(OCCCC(=O)N(C)Cc2cccc(O)c2)c1 | -2.31 | -20.2
Cc1cnn(CCNCC(O)COc2ccc(C#N)cc2)c1 (stereo unspecified) | 1.2 | -30.5
CN(Cc1ccc(N2CCCCC2)cc1)Cc1noc(C(C)(C)C)n1 | 1.93 | -7.66
COCCO[C@@H]1C[C@H]2CN(C(=O)c3cnccn3)CCN2C1 | 6.43 | -13
Cc1nc(CN(Cc2ccccc2)C2CCS(=O)(=O)C2)oc1C (stereo unspecified) | -0.478 | 24.1
CCS(=O)(=O)c1ccccc1N1CCC(NC(=O)c2ccc[nH]2)CC1 | -2.04 | 9.33
CCOc1ncccc1NC(=O)c1sccc1C | -0.501 | -11.1
CCOCc1cccc(S(=O)(=O)N2CCSCC2)c1 | -3.43 | -4.15
Cc1ccc(CNC(=O)NCc2cccnc2N(C)C)s1 | -3.67 | 1.79
O=C(Cn1cnc(-c2ccccc2)cc1=O)Nc1ccncc1 | -2.03 | -36.3
CNc1cc(C2CCCN2Cc2ccccc2C(=O)O)ccn1 (stereo unspecified) | -0.938 | -8.27
COc1c(CNC(c2nccn2C)C(C)C)c(C)nn1C (stereo unspecified) | 0.122 | 16.3
Cc1cn2c(n1)CCC(NC(=O)CCn1ccnn1)C2 (stereo unspecified) | -3.77 | 19.8
CNS(=O)(=O)c1cccc(CNc2cc(C(F)(F)F)ccn2)c1 | -2.24 | 27.2
CC(C)CCC(C)NC(=O)c1ccc(OCC(N)=O)cc1 (stereo unspecified) | 2.49 | -8.96

Structure (SMILES) | Percent Effect [1] [%] | Percent Effect [2] [%]
CC(=O)N1CCN(CCNS(=O)(=O)c2ccc(C)c(F)c2)CC1 | -1.95 | 5.72
CCn1cc(NC(=O)NCC(O)CN2CCCCC2)cn1 (stereo unspecified) | -0.173 | 21.2
CCN(CC)C(=O)c1cc(C2CCCN2C)ccn1 (stereo unspecified) | 4.39 | 1.51
COCCn1cc2c(n1)C(CNCc1ccc(F)cc1)OCC2 (stereo unspecified) | 1.2 | -6.53
Cc1ccc(CN2CCCn3c(nc(CN4CCCC4)cc3=O)C2)s1 | 4.32 | 7.63
CC(c1nc(C2CC2)no1)N1CCN(Cc2ccsc2)CC1 (stereo unspecified) | -4.63 | -11.4
O=C(CCc1ccc(=O)[nH]n1)N1CCCC(COc2ccc(F)cc2)C1 (stereo unspecified) | 3.84 | 6.15
O=c1cc(Cn2cncn2)nc2n1CCCN(CC1CC1)C2 | -4.96 | -0.568
CN(C)C(=O)CCCNC(=O)C(c1cccc(F)c1)N(C)C (stereo unspecified) | -1.57 | -24.8
O=C(C1CCOC1)N1CCc2ncc(CNc3ccccn3)n2CC1 (stereo unspecified) | -0.229 | -21.5
COCCN1CCC(N(Cc2noc(C3CC3)n2)C(C)=O)C1 (stereo unspecified) | -1.46 | 29.5
CC(Cn1cccn1)NC(=O)NCCc1cnn(C)c1 (stereo unspecified) | -2.54 | -3.5
CCCc1cc(C(=O)N2CCCC2c2cccnc2)[nH]n1 (stereo unspecified) | 3.74 | 11.1
CN(C)C(=O)CN1C[C@@H]2CC[C@H](C1)N(Cc1cc(F)ccc1F)C2 | -0.16 | -37.1
c1cnc2c(c1)cc([C@H]1CCCO1)n2CCN1CCCCC1 | -0.551 | -28.2
CCNC(c1cccnc1)c1cc(C)cc(C)c1 (stereo unspecified) | -2.55 | -3.23
Cc1nc(CN2CCCC(NCCc3ccccc3Cl)C2)no1 (stereo unspecified) | -1.91 | 10.1
CC(C)COCC(NC(=O)c1cc[nH]n1)c1ccco1 (stereo unspecified) | 7.45 | 9.69
COc1cc(CNC2CCCc3c2cnn3C)cc(OC)c1 (stereo unspecified) | -0.657 | 18.7
CCc1cccc(N2CCC(NC(=O)c3cc[nH]n3)CC2)c1 | 7.15 | 18.9
O=C(c1ccoc1)N1CCC2(CC1)C(=O)Nc1ccccc12 | -1.51 | -2.64
CN(C)C(=O)CO[C@@H]1CC[C@H]2[C@H]1OCCN2C(=O)C1CCOCC1 | -1.59 | -10.1
CCC1=N[C@@]2(CC[C@@H]3CN(C(=O)NC(C)C)C[C@@H]32)C(=O)N1C | -7.39 | 3.05
COc1cccc(N2CCN(C(=O)C(O)c3cccc(Cl)c3)CC2=O)c1 (stereo unspecified) | 0.569 | -24.2
COCCNC(=O)[C@H]1C[C@@H]2CCN(Cc3ccoc3)C[C@H]2O1 | 3.35 | -3.8
